Active and inactive are the calls of the source. Calls come from the whole dose curve; as a rule, active = well fitted curve in the direction sought with a large enough effect in the repeat runs; inconclusive = weak or mixed curves; inactive = flat fitted curve, though single readings scatter.
% is set by controls: 0 for no effect and ±100 for the full control effect.

This experiment can be described thus: qHTS assay to test for compound auto fluorescence at 460 nm (blue) in HepG2 cells (AID 720687). The note with it: autofluorescence 405/460 nm, 1 h; series mostly up to 91.3 µM; fluorescence, % of fluorescent control: at the top concentration. An excerpt:
U.S. Tox21 Program National Center for Advancing Translational Sciences [NCATS] NIH Chemical Genomics Center [NCGC] U.S. Environmental Protection Agency [EPA] National Institutes of Environmental Health Sciences [NIEHS] National Toxicology Program [NTP] U.S. Food and Drug Administration [FDA] Tox21 Assay Overview: Compound auto fluorescence often interferes with screening of the compound library against various biological targets and signaling pathways. Some of these compounds may have fluorophoric properties. Such properties may interfere with the assay outputs resulting in false positives and/or negatives. To decrease such complications and ensure the compound activities are relevant in terms of biological response, the Tox21 10K compound library was screened for auto fluorescence. From the fluorophores used as reporter signals in our screening assays, the auto fluorescence equivalencies of compounds against three fluorophores have been evaluated: Triamterene, Fluorescein and Rose Bengal sodium for blue, green and red fluorescence, respectively. The fluorescence intensities were measured using Excitation/Emission wavelengths at 405/460nm, 485/535nm and 540/590nm for blue, green and red labels, respectively. This assay includes the blue fluorescence data.
Tox21 Assay Protocol Summary: 2,000 HepG2 cells in 5 uL of culture medium (MEM containing 10% FBS) per well were dispensed into black wall/clear bottom 1536-well plates using a Multidrop Combi Dispenser (ThermoFisher Scientific, Waltham, MA). The assay plates were incubated overnight at 37 C to allow cell attachment to the well bottom, followed by the transfer of 23 nL compound or DMSO vehicle by a pintool work station (Kalypsys , San Diego, CA). After the assay plates were incubated for 1 hr at 37 C and 5% CO2, fluorescence intensities in the assay plates were measured by an Envision (PerkinElmer, Shelton, CT) plate reader using three labels for measuring blue, green and red fluorescence at […] 460, 535 and 590 nm respectively.
(qHTS replaces the single test concentration by a dilution series.)
Take `CCCCc1nc2cccnc2n1Cc1ccc(-c2ccccc2-c2nnn[nH]2)cc1`: the “fluorescence, % of fluorescent control” value was 0.0246% (inactive).

For the molecule `Nc1c(CC(=O)O)cccc1C(=O)c1ccc(Br)cc1`, the “fluorescence, % of fluorescent control” value was 0.0447% [at 46 µM] (inactive).

Turning to `CCCCC`, the molecule was called inactive.

As to `NCC(=O)CCC(=O)O`, the “fluorescence, % of fluorescent control” value is -0.0467% [at 46 µM] (inactive).

`CCCCO`: the result was inactive.

As for `O=C1C(O)=C(O)C(=O)C(O)=C1O`, the “fluorescence, % of fluorescent control” value is -0.0005% [at 46 µM] (inactive).

On to `CC[N+](C)(CC)CCOC(=O)C(O)(c1ccccc1)C1CCCCC1` (stereo not given), for which the “fluorescence, % of fluorescent control” value was -0.043% [at 46 µM] (inactive).

For the molecule `CCCCCCCCCCCCN1CCCCCC1=O`, the “fluorescence, % of fluorescent control” value was 0.0237% (inactive).

Turning to `COc1cccc(N(C)C(=S)Oc2ccc3c(c2)CCCC3)n1`, the “fluorescence, % of fluorescent control” value is 0.0131% [at 46 µM] (inactive).

`CCC(=O)O[C@]1(C(=O)CCl)[C@@H](C)C[C@H]2[C@@H]3CCC4=CC(=O)C=C[C@]4(C)[C@@]3(F)[C@@H](O)C[C@@]21C`: the “fluorescence, % of fluorescent control” value is -0.0088% [at 46 µM] (inactive).

As to `CCCCCCCCCCCCCCOS(=O)(=O)O`, the “fluorescence, % of fluorescent control” value was 0.0373% (inactive).

`CC(=O)[O][Al]`: the “fluorescence, % of fluorescent control” value was -0.0292% [at 95.7 µM] (inactive).

For the molecule `CN(C)c1ccc(CCO)cc1`, the “fluorescence, % of fluorescent control” value is -0.0887% (inactive).

Take `CCOc1ccc(N)c([N+](=O)[O-])c1`: the “fluorescence, % of fluorescent control” value was -0.493% (inactive).

For `C=CC(=O)OCCOCCOC(=O)C=C`, the “fluorescence, % of fluorescent control” value was -0.0743% (inactive).

For the molecule `CC(=O)c1cccc([N+](=O)[O-])c1`, the “fluorescence, % of fluorescent control” value was 0.0042% (inactive).

For the molecule `Cc1nn(C)c(Oc2ccccc2)c1/C=N/OCc1ccc(C(=O)OC(C)(C)C)cc1`, the “fluorescence, % of fluorescent control” value is -0.0537% (inactive).

Take `O=CC1CC=CCC1` (stereo not given): the “fluorescence, % of fluorescent control” value was -0.0314% (inactive).

On to `CCN(CC)CCOC(=O)C(Cc1cccc2ccccc12)CC1CCCO1` (stereo not given), for which the fluorescence, % of fluorescent control was -0.147% [at 18.6 µM] (inactive).

For `CCCCCCCCCCCc1ccccc1`, the “fluorescence, % of fluorescent control” value was 0.0533% (inactive).

For `O=C1CCC(=O)O1`, the “fluorescence, % of fluorescent control” value is 0.179% (inactive).

Regarding `CCCCC(CC)COC(=O)COc1ccc(Cl)cc1Cl` (stereo not given), the “fluorescence, % of fluorescent control” value is -0.0255% [at 95.7 µM] (inactive).

Consider `CC[N+]1(CC)CCC(=C(c2ccccc2)c2ccccc2)C1C` (stereo not given), for which the “fluorescence, % of fluorescent control” value is 0.0104% [at 46 µM] (inactive).

Take `C/C=C/C=C/CO`: the “fluorescence, % of fluorescent control” value was 0.0319% (inactive).

Regarding `C#C[C@]1(O)CC[C@H]2[C@@H]3CCc4cc(OC5CCCC5)ccc4[C@H]3CC[C@@]21C`, the “fluorescence, % of fluorescent control” value was 0.0099% [at 46 µM] (inactive).

Regarding `O=C(OCCCCCCOC(=O)c1ccccc1)c1ccccc1`, the “fluorescence, % of fluorescent control” value is -0.166% (inactive).

As to `O=C(O)C1(C(=O)Nc2ccc(Cl)cc2Cl)CC1`, the “fluorescence, % of fluorescent control” value is 0.0283% (inactive).

Turning to `C[C@@H](c1ncncc1F)C(O)(Cn1cncn1)c1ccc(F)cc1F` (stereo not given in full), the “fluorescence, % of fluorescent control” value was -0.0982% [at 46 µM] (inactive).

For the molecule `CC(=O)NO`, the “fluorescence, % of fluorescent control” value was -0.245% [at 46 µM] (inactive).

Turning to `Cc1ccc(N=Nc2c(O)c(C(=O)O)cc3ccccc23)c(S(=O)(=O)O)c1`, the “fluorescence, % of fluorescent control” value is -0.0331% [at 46 µM] (inactive).

Turning to `NCC(=O)O`, the “fluorescence, % of fluorescent control” value was 0.0507% [at 46 µM] (inactive).

For the molecule `CCCCCCCC/C=C\CCCCCCCC(=O)OCC`, the “fluorescence, % of fluorescent control” value was 0.0588% (inactive).

For the molecule `CC(C)(C)Cl`, the “fluorescence, % of fluorescent control” value was 0.0076% [at 95.7 µM] (inactive).

Consider `C=CCOc1ccccc1OCC(O)CNC(C)C` (stereo not given), for which the fluorescence, % of fluorescent control was -0.0332% [at 18.6 µM] (inactive).

As to `CCCCCCCCO[C@@H]1O[C@H](CO)[C@@H](O)[C@H](O)[C@H]1O`, the “fluorescence, % of fluorescent control” value is -0.0982% (inactive).

On to `O=[N+]([O-])c1cccc(S(=O)(=O)O)c1`, for which the “fluorescence, % of fluorescent control” value was -0.133% [at 95.7 µM] (inactive).

Take `CCCCCCCCCCO[C@@H]1O[C@H](CO)[C@@H](O)[C@H](O)[C@H]1O`: the “fluorescence, % of fluorescent control” value was -0.0842% (inactive).

`CN(C)c1ccc(/C=C/c2ccc([N+](=O)[O-])cc2)cc1`: the fluorescence, % of fluorescent control was -0.0831% [at 3.72 µM] (inactive).

As for `COCC(C)OC(C)=O` (stereo not given), the “fluorescence, % of fluorescent control” value is 0.0478% (inactive).

`Cc1cccc(Nc2ccccc2)c1`: the “fluorescence, % of fluorescent control” value was -0.0556% (inactive).

Source of the values: PubChem BioAssay (Tox21).
